Source: PubChem BioAssay
Values joined by “and” are separate entries in the source; they are usually repeats but may differ in a detail not shown here. Equal entries are not always repeated. Active and inactive are the calls of the source. Unless noted, no stated cut-off is given here; in the data, active means inhibition above about 80%; inactive means the rest.

Columns and labels:
[1] = LFS_MB_P medulloblastoma growth inhibition, cell-based, chromothripsis tumors, cisplatin or BGB combos (AID 1671449); conditions: LFS_MB_P medulloblastoma cells;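 further: cells exposed for 96 hours; 0% = vehicle DMSO and 100% = killing by high DMSO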
[2] = HDN33 neuroblastoma growth inhibition, cell-based, chromothripsis tumors, cisplatin or BGB combos (AID 1671450); conditions: HDN33 neuroblastoma cells, stronger effect = higher value;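 further: cells exposed to compound for four days; 0% = vehicle DMSO and 100% = cell killing by high DMSO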
[3] = ICB984 medulloblastoma cell growth inhibition, synergistic combos for chromothripsis tumors, cisplatin or BGB combos (AID 1671451; call rule not given here;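 further: cells exposed for 96 hours before readout; 0% = vehicle DMSO and 100% = killing by high DMSO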); conditions: ICB984 medulloblastoma cells, drug combinations, stronger effect = higher value
[4] = LFS_MB_1R medulloblastoma cell growth inhibition, synergistic combos for chromothripsis tumors, cisplatin or BGB combos (AID 1671452); conditions: LFS_MB_1R medulloblastoma cells, stronger effect = higher value;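 further: cells exposed for 96 hours before readout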
[5] = HTB85 osteosarcoma cell growth inhibition, synergistic combos for chromothripsis tumors, BGB or cisplatin IC20 combos (AID 1671453); conditions: HTB85 osteosarcoma cells, drug combinations, stronger effect = higher value;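 further: cells exposed for 96 hours before readout; 0% = vehicle DMSO and 100% = high DMSO killing control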
[6] = CRL2098 osteosarcoma cell growth inhibition, synergistic combos for chromothripsis tumors, BGB or cisplatin IC20 combos (AID 1671454); conditions: CRL2098 osteosarcoma cells, drug combinations, stronger effect = higher value;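 further: cells exposed for 96 h before readout; 0% = vehicle DMSO and 100% = killing by high DMSO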
[7] = HD-MB03 medulloblastoma cell growth inhibition, synergistic combos for chromothripsis tumors, BGB or cisplatin IC20 combos (AID 1671455; in the data active means inhibition above about 83%;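 further: 0% = vehicle DMSO and 100% = high DMSO as cytotoxic control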); conditions: HD-MB03 medulloblastoma cells, stronger effect = higher value
[8] = UWB1.289 ovarian carcinoma cell growth inhibition, synergistic combos for chromothripsis tumors, BGB or cisplatin combos (AID 1671456); conditions: UWB1.289 ovarian carcinoma cells, stronger effect = higher value;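 further: cells exposed to compound for four days; 0% = vehicle DMSO and 100% = killing by high DMSO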
[9] = LFS_MB_2R medulloblastoma cell growth inhibition, synergistic combos for chromothripsis tumors, cisplatin combos (AID 1671457); conditions: LFS_MB_2R medulloblastoma cells, stronger effect = higher value;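 further: cells exposed to compound for four days before readout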
[10] = MDA-MB-436 breast carcinoma cell growth inhibition, synergistic combos for chromothripsis tumors, BGB or cisplatin combos (AID 1671458; call rule not given here;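 further: cells exposed for 96 hours; 0% = vehicle DMSO and 100% = killing by high DMSO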); conditions: MDA-MB-436 breast carcinoma growth inhibition, drug combinations, stronger effect = higher value
[11] = UWB1.289_BRCA1 ovarian cancer growth, cell-based, BGB or cisplatin combinations (AID 1671459); conditions: UWB1.289 BRCA1 ovarian carcinoma, drug combinations, stronger effect = higher value
[12] = human astrocyte viability loss, single and combined drugs, cytotoxicity control for chromothriptic childhood tumor combination screen, cell-based, BGB or cisplatin IC20 combos (AID 1671460); conditions: Human astrocytes, drug combinations, stronger effect = higher value;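 further: cells exposed to compounds for 96 hours before viability readout; 0% = vehicle and 100% = killing control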
[13] = growth inhibition of BT084 medulloblastoma cells, cell-based, ICGC_MB145, cisplatin and BGB IC40 combos (AID 1671461); conditions: drug combinations, stronger effect = higher value;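 further: cells exposed to drugs for 96 hours; 0% = vehicle DMSO and 100% = high DMSO full killing control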
[14] = growth inhibition of RCMB18 medulloblastoma cells, cell-based, cisplatin and BGB IC40 combos (AID 1671462); conditions: stronger effect = higher value;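 further: cells exposed to compound for four days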
[15] = growth inhibition of CRL1545 osteosarcoma cells, cell-based, cisplatin and BGB IC20 combos (AID 1671464); conditions: stronger effect = higher value;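 further: cells exposed to compound for 96 hours before readout; 0% = vehicle DMSO and 100% = high DMSO killing control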
[16] = antimalarial activity against Dd2 strain (AID 2302;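 active means growth inhibition above 50% at the single 2 µM test dose, taken to imply half-maximal potency below 2 µM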;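 further: 0% = DMSO untreated growth and 100% = chloroquine plus artemisinin killed control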); conditions: P. falciparum Dd2 in RBCs, LDH growth readout, 72 h; at 2 µM; stronger effect = higher value
[17] = HepG2 cytotoxicity, primary screen, cytotoxicity control for P. falciparum antimalarial project, cell-based, ATP luminescence (AID 2303;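 active means inhibition above 50%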;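 further: 0% = DMSO wells and 100% = digitonin-killed cells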); conditions: HepG2 viability, 24-48 h, at 10 µM, stronger effect = higher value
[18] = target: L-lactate dehydrogenase (Plasmodium falciparum (isolate CDC / Honduras)) (UniProt Q27743); assay: PfLDH activity inhibition – cell lysate, 3D7 strain, counter-screen for P. falciparum growth inhibition project (AID 2304; call rule not given here;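 further: 0% = vehicle and 100% = reference inhibitor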); conditions: P. falciparum 3D7 crude extract, LDH APAD/NBT absorbance; at 2 µM; stronger effect = higher value
[19] = inhibition of 3D7 malaria parasite growth – strain 3D7 (AID 2306; call rule not given here;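 further: 0% = DMSO wells and 100% = chloroquine plus artemisinin control wells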); conditions: P. falciparum 3D7 erythrocytic growth, LDH absorbance, 72 h; at 2 µM; stronger effect = higher value
[20] = measured here: combination with BGB IC40, at 0.05 µM
[21] = measured here: with BGB IC20 combination, at 0.5 µM
[22] = measured here: with cisplatin IC20 combination, at 0.5 µM
[23] = measured here: combination with cisplatin, at 0.5 µM
[24] = measured here: combination with cisplatin, at 5 µM

Chain of L-lactate dehydrogenase (Plasmodium falciparum (isolate CDC / Honduras)) (Q27743 whole entry, looked up): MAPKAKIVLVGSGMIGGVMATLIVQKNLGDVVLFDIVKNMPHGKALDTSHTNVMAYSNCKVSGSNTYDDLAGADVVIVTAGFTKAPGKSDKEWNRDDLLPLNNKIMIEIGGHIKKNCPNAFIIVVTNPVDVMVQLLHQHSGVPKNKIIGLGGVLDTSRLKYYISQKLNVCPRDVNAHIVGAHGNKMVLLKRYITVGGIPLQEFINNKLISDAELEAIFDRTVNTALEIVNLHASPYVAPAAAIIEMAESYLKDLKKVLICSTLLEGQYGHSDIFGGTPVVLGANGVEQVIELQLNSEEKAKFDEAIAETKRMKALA

Question: With `CC1OC(CC(=O)O)CC2=C1C(=O)c1c(O)cccc1C2=O` (configuration not stated) as the compound, how does the inhibition ([1]; at 0.5 µM, stronger effect = higher value) read?
Answer: 13.6% (inactive)

Question: And the inhibition ([1]; measured here: combination with BGB IC20, at 0.005 µM)?
Answer: -20.4%

Question: And the inhibition ([1]; measured here: combination with BGB IC40, at 0.005 µM)?
Answer: -16.6%

Question: What about the inhibition [1, 20] of the same compound?
Answer: 120%

Question: What about the inhibition ([1]; measured here: combination with cisplatin, at 0.5 µM, stronger effect = higher value) of the same compound?
Answer: 28.7%

Question: And the inhibition ([1]; measured here: combination with cisplatin, at 5 µM, stronger effect = higher value)?
Answer: 128%

Question: What about the inhibition ([2]; BGB combo, at 5 µM) of the same compound?
Answer: 100%

Question: And the inhibition ([2]; at 0.5 µM)?
Answer: 99.9% (active)

Question: And the inhibition ([2]; cisplatin combo, at 5 µM)?
Answer: 99.9%

Question: And the inhibition [2, 21]?
Answer: 99.9%

Question: And the inhibition [2, 22]?
Answer: 99.9%

Question: What about the inhibition ([2]; single agent, at 5 µM) of the same compound?
Answer: 99.9%

Question: And the inhibition ([3]; BGB IC20 combo, at 0.005 µM)?
Answer: 101%

Question: What about the inhibition ([3]; BGB IC40 combo, at 0.005 µM) of the same compound?
Answer: 102%

Question: What about the inhibition ([3]; BGB IC40 combo, at 0.05 µM) of the same compound?
Answer: 102%

Question: And the inhibition ([3]; at 0.5 µM)?
Answer: 0.28% (inactive)

Question: And the inhibition ([3]; cisplatin combo, at 0.05 µM)?
Answer: 102%

Question: And the inhibition ([3]; cisplatin combo, at 0.5 µM)?
Answer: 10.8%

Question: And the inhibition ([3]; cisplatin combo, at 5 µM)?
Answer: 102%

Question: What about the inhibition ([3]; measured here: 5 uM single agent, at 5 µM) of the same compound?
Answer: 98.7%

Question: And the inhibition ([4]; at 0.5 µM)?
Answer: 106% (active)

Question: What about the inhibition [4, 20] of the same compound?
Answer: 101%

Question: What about the inhibition [4, 23] of the same compound?
Answer: 111%

Question: What about the inhibition [4, 24] of the same compound?
Answer: 106%

Question: And the inhibition ([5]; at 0.5 µM)?
Answer: 99.9% (active)

Question: And the inhibition ([5]; measured here: with BGB IC20, at 0.5 µM)?
Answer: 100%

Question: What about the inhibition ([5]; measured here: with BGB IC20, at 5 µM) of the same compound?
Answer: 100%

Question: And the inhibition ([5]; measured here: with cisplatin IC20, at 0.5 µM)?
Answer: 99.9%

Question: What about the inhibition ([5]; measured here: with cisplatin IC20, at 5 µM) of the same compound?
Answer: 99.7%

Question: What about the inhibition ([5]; single agent, at 5 µM) of the same compound?
Answer: 99.7%

Question: And the inhibition ([6]; at 0.5 µM)?
Answer: 100% (active)

Question: What about the inhibition ([6]; measured here: combination with BGB at IC20, at 0.5 µM) of the same compound?
Answer: 100%

Question: And the inhibition ([6]; measured here: combination with cisplatin at IC20, at 0.5 µM)?
Answer: 100%

Question: What about the inhibition ([7]; at 0.5 µM) of the same compound?
Answer: 99.8% (active)

Question: And the inhibition ([7]; measured here: combo with BGB at IC20, at 0.5 µM)?
Answer: 99.9%

Question: And the inhibition ([7]; measured here: combo with cisplatin at IC20, at 0.5 µM)?
Answer: 99.8%

Question: And the inhibition ([8]; at 0.5 µM)?
Answer: 102% (active)

Question: What about the inhibition ([8]; measured here: inhibition with BGB combination, at 0.05 µM) of the same compound?
Answer: 65.9%

Question: What about the inhibition ([8]; measured here: inhibition with cisplatin combination, at 0.05 µM) of the same compound?
Answer: 91.2%

Question: And the inhibition ([9]; at 0.5 µM)?
Answer: 106% (active)

Question: What about the inhibition [9, 23] of the same compound?
Answer: 105%

Question: What about the inhibition [9, 24] of the same compound?
Answer: 105%

Question: What about the inhibition ([10]; at 0.5 µM) of the same compound?
Answer: 102% (active)

Question: And the inhibition ([10]; measured here: BGB combination, at 0.5 µM)?
Answer: 103%

Question: And the inhibition ([10]; measured here: BGB combination, at 5 µM)?
Answer: 103%

Question: And the inhibition ([10]; measured here: cisplatin combination, at 0.5 µM)?
Answer: 101%

Question: And the inhibition ([10]; measured here: cisplatin combination, at 5 µM)?
Answer: 109%

Question: And the inhibition ([11]; BGB combination, concentration series, at 5 µM)?
Answer: 121%

Question: And the inhibition ([11]; at 0.5 µM)?
Answer: 111% (active)

Question: What about the inhibition ([11]; cisplatin combination, concentration series, at 5 µM) of the same compound?
Answer: 132%

Question: What about the inhibition ([12]; at 0.5 µM) of the same compound?
Answer: 102% (active)

Question: And the inhibition ([12]; measured here: combo with BGB IC20, at 0.5 µM)?
Answer: 105%

Question: And the inhibition ([12]; measured here: combo with cisplatin IC20, at 0.5 µM)?
Answer: 101%

Question: And the inhibition ([13]; at 0.5 µM)?
Answer: 106% (active)

Question: What about the inhibition ([13]; cisplatin combination, at 0.5 µM) of the same compound?
Answer: 108%

Question: And the inhibition ([13]; cisplatin combination, at 5 µM)?
Answer: 110%

Question: What about the inhibition ([13]; measured here: BGB IC40 combination 0.05 uM, at 0.05 µM) of the same compound?
Answer: 67.7%

Question: And the inhibition ([13]; single agent, at 5 µM)?
Answer: 107%

Question: And the inhibition ([14]; at 0.5 µM)?
Answer: 99.3% (active)

Question: What about the inhibition ([14]; cisplatin combo, at 5 µM) of the same compound?
Answer: 103%

Question: What about the inhibition ([14]; measured here: BGB IC40 combination, at 0.05 µM) of the same compound?
Answer: 97.5%

Question: What about the inhibition [14, 23] of the same compound?
Answer: 102%

Question: And the inhibition ([14]; single agent, at 5 µM)?
Answer: 101%

Question: And the inhibition ([15]; at 0.5 µM)?
Answer: 99.9% (active)

Question: What about the inhibition [15, 21] of the same compound?
Answer: 99.9%

Question: And the inhibition [15, 22]?
Answer: 99.9%

Question: And the inhibition ([15]; single agent, at 0.05 µM)?
Answer: 99.9%

Question: What about the inhibition ([15]; single agent, at 5 µM) of the same compound?
Answer: 99.9%

Question: For `COc1ccc2ncc(F)c(CCN3C[C@H](CNCc4nc5c(cc4Cl)OCC(=O)N5)[C@H](O)C3)c2n1`, which growth inhibition [16] is on record?
Answer: 15% (inactive) and 23% (inactive) and 30% (inactive)

Question: And the inhibition [17]?
Answer: 13% (inactive) and 5% (inactive) and 12% (inactive)

Question: And the inhibition [18]?
Answer: 0% (inactive) and -2% (inactive) and 2% (inactive)

Question: What about the growth inhibition [19] of the same compound?
Answer: 93% (active) and 90% (active)
